{"source": "PubChem BioAssay (NCI)", "note": "This is part of a sample that, as a whole, favours compounds with a hit. Of some 83,000 tested, about 20% had one in any assay.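 Assay: single dose, 48 h. Readout: percent growth (0 = no net growth; negative = cell death). Active: <10.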 Values without a mark were called inactive. The source made the active and inactive calls."}
{"test_system": "MDA-MB-468 breast", "test": "NCI-60 one-dose screen, 48 h (100 = growth as untreated, 0 = no growth, -100 = all killed)", "conditions": "10 µM unless noted"}
{"smiles": "C=C1C(=O)O[C@H]2[C@H]1CC/C(Cn1cc(-c3cccc(Cl)c3)nn1)=C\\CC[C@@]1(C)O[C@@H]21", "growth": "-66.1% (active)"}
{"smiles": "Cc1ccc(-c2nc(C(Cl)Cl)n3nc(-c4ccccc4)cc3n2)cc1", "growth": "-21.1% (active)"}
{"smiles": "CCC(C)Oc1cc(/C=N/NC(=O)c2cnn3c2NC(c2ccccc2)C3)ccc1OC", "note": "(configuration not stated)", "growth": "19.1%"}
{"smiles": "O=C(Cn1nc(-c2cccc3ccccc23)ccc1=O)NCc1cccc(Cl)c1", "growth": "12.8% [50 µM]"}
{"smiles": "CN1CCN(C(=O)[C@]23CCC(C)(C)C[C@H]2C2=CC[C@@H]4[C@@]5(C)C/C(=C/c6ccncc6)C(=O)C(C)(C)[C@@H]5CC[C@@]4(C)[C@]2(C)CC3)CC1", "growth": "44.6%"}
{"smiles": "O=C(Nc1cccc(N=Cc2c(O)ccc3ccccc23)c1)c1ccccc1", "growth": "98.9%"}
{"smiles": "Cc1cc(=O)oc2cc(OCCn3c(C)nn(-c4ccc(Cl)cc4)c3=O)ccc12", "growth": "16.1%"}
{"smiles": "CCNC(=O)Oc1ccc(/C(=C(/C)Cc2ccc(OC)cc2)c2ccc(OCCN3CCCCCC3)cc2)cc1", "growth": "51.8%"}
{"smiles": "COc1ccc(NC2=NC(C)(CO)CS2)cc1", "note": "(configuration not stated)", "growth": "108%"}
{"smiles": "COc1ccc(C2C(C#N)=C(N)Oc3c2sc2c(C)cccc32)cc1", "note": "(configuration not stated)", "growth": "8.47% (active)"}
{"smiles": "CCC(CC)(N(CC(=O)O)CC(=O)O)C(CC)(CC)N(CC(=O)O)CC(=O)O", "growth": "127%"}
{"smiles": "CCc1c(C(=O)N[C@@H](C(=O)OCc2ccccc2)C(C)O)[nH]c2ccc(Cl)cc12", "note": "(some centres not stated)", "growth": "79.1%"}
{"smiles": "O=C(N/N=C/c1cc2ccccc2c2ccccc12)c1cc(O)c(O)c(O)c1", "growth": "64.9%"}
{"smiles": "COc1ccc(-c2onc(N)c2-c2cc(OC)c3c(c2)OCO3)cc1", "growth": "-29.2% (active)"}
{"smiles": "C#CCOc1cccc(Nc2ncnc3cc(NC(=O)C=C)ccc23)c1", "growth": "-24.9% (active)"}
{"smiles": "CN1CCC(c2ccccc2)(c2ccccc2)C(=O)C1", "growth": "-11.8% (active)"}
{"smiles": "c1ccc(N2N=C(c3cccc(Nc4ccncc4)c3)CC2c2ccc3c(c2)OCO3)cc1", "note": "(configuration not stated)", "growth": "15.1%"}
{"smiles": "COc1ccc(-c2cnc(NC(=O)CCCCCCNC(=O)C(O)(O)C(F)(F)F)s2)cc1", "growth": "-33.6% (active)"}
{"smiles": "O[N+]1=CC=CCC1=S.On1ccccc1=S.[Zn]", "growth": "-75.8% (active)"}
{"smiles": "CC[n+]1ccc2c(c1)C(=O)c1nccc3c1c-2nc1ccccc13", "growth": "-52.3% (active)"}
{"smiles": "Cc1ccc(Nc2c(C(N)=O)cnc3ccc(S(=O)(=O)Nc4cc(C)on4)cc23)cc1", "growth": "92.4%"}
{"smiles": "C/C(CC(C)C)=N/NC(N)=S", "growth": "7.03% (active)"}
{"smiles": "O=C1OC2C(I)C3CC2C1C3c1ccccc1", "note": "(configuration not stated)", "growth": "91.5%"}
{"smiles": "O=[N+]([O-])c1ccc(Cl)c(-c2cc(CCCCO)on2)c1", "growth": "98.3%"}
{"smiles": "C#Cc1cccc(Nc2ncnc3cc(OCCOC)c(OCCOC)cc23)c1", "growth": "-4.78% (active)"}
{"smiles": "CN1CCCNc2c(c(=O)c2=O)NCCCN(C)CCCNc2c(c(=O)c2=O)NCCCN(C)CCCNc2c(c(=O)c2=O)NCCCN(C)CCCNc2c(c(=O)c2=O)NCCCN(C)CCCNc2c(c(=O)c2=O)NCCCN(C)CCCNc2c(c(=O)c2=O)NCCCN(C)CCCNc2c(c(=O)c2=O)NCCC1", "growth": "32.9%"}
{"smiles": "Cc1cccc(-n2c(C)nc3ccc(N4CCCNC4=O)cc3c2=O)c1", "growth": "99.4%"}
